Measured values from article PMC4552634, “A New Set of Chemical Starting Points with Plasmodium falciparum Transmission-Blocking Potential for Antimalarial Drug Discovery” (PLoS ONE, 2015).
The campaign covered roughly 13,000 compounds. About 3,200 (25%) showed an effect of 50% or more. Some of the results follow.

What follows are compounds tested on P. falciparum stage V gametocytes. Details: 48 h, 5 µM; inhibitor.
Parameters: BacTiter-Glo ATP luminescence viability of purified stage V gametocytes in 384-well plates, per cent inhibition versus DMSO

| Compound | % Inhibition [%] |
| --- | --- |
| CSC1=NC(=Nc2ccccc2C)C2(CCC(C(C)(C)C)CC2)N1c1ccccc1Cl (centres unmarked) [TCMDC-124136] | 53.76 |
| CCOC(=O)c1c(CSc2ccccc2)oc2cc(CN(C)C)c(O)c(Cl)c12 [TCMDC-124095] | -76.05 |
| CCCCCC(NCCCC)c1ccc(OCCOc2ccc(C(CCCCC)NCCCC)cc2)cc1 (centres unmarked) [TCMDC-137613] | 107.4 |
| CCOc1ccnc(=O)[nH]1 [TCMDC-124258] | 20.67 |
| CN1CCN(Cc2cccc(-c3ccc4c(Nc5ccc(F)cc5Cl)ccnc4c3)c2)CC1 [TCMDC-138417] | 75.62 |
| Nc1ccc(-c2nc3ccc(Oc4ccc5nc(-c6ccc(N)cc6)[nH]c5c4)cc3[nH]2)cc1 [TCMDC-125791] | -25 |
| Cc1cc(N[C@@H](CC(C)C)C(=O)NCCOc2ccccc2)nc(NCCc2ccccc2)n1 [TCMDC-134871] | 94.75 |
| O=C(NCc1ccccc1)C1Cc2c([nH]c3ccc(Br)cc23)C2(CCN(Cc3ccccc3)CC2)N1 (centres unmarked) [TCMDC-141183] | 77.73 |
| Nc1cccc(CNCc2ccc(-c3ccc(-c4nc5cc(C(F)(F)F)ccc5[nH]4)s3)cc2)c1.O=C(O)C(F)(F)F [TCMDC-132939] | -86.12 |
| CC(C)Oc1cc2c(cc1NS(=O)(=O)c1ccc(-c3ccc(Cl)s3)cc1F)CCN(C)CC2 [TCMDC-141582] | 18.13 |
| O=C(/C=C/c1ccc(Cl)c(Cl)c1)N1CCC(CN2CCC(c3c[nH]c4ccc(NS(=O)(=O)c5cccs5)cc34)CC2)CC1 [TCMDC-139955] | 57.44 |
| O=C(/C=C/c1ccc(Cl)c(Cl)c1)NCCCCCN1CCC(CCNC(=O)/C=C/c2cc(C(F)(F)F)ccc2F)CC1 [TCMDC-140005] | -14.45 |
| CN1CCN(c2ccnc3ccc(NC(=O)Nc4ccc(Br)cc4)cc23)CC1 [TCMDC-139324] | -20.3 |
| CCOc1cc(C(=O)NC2CCN(Cc3ccccc3)CC2)ccc1-c1nc2cc(Cl)c(F)cc2[nH]1 [TCMDC-140096] | -27.97 |
| O=C(Nc1ccc2ccccc2c1)N1CCC(NCc2cccc([N+](=O)[O-])c2)CC1 [TCMDC-141278] | 22.21 |
| O=C(Nc1ccc(Cn2nc(Cl)c(N3CCCNCC3)cc2=O)cc1)Nc1ccc(-c2ccccc2)cc1 [TCMDC-141696] | -10.1 |
| Cc1ccc(O)cc1Nc1ccnc2ccc(-c3cccc(CN(C)C)c3)cc12 [TCMDC-138481] | 38.94 |
| Cn1cnnc1Sc1ccc(CN2CCOc3ccc(C4=CCCCC4)cc3C2)o1 [TCMDC-124661] | -23.49 |
| CCN(CC)CCn1c(=N)n(CC(O)c2ccc(Cl)c(Cl)c2)c2ccccc21 (stereo not drawn) [TCMDC-124062] | 86.67 |
| O=C(Nc1ccc(CCNCCCc2ccccc2)cc1)Nc1ccc(Cl)c(Cl)c1 [TCMDC-140703] | 18.38 |
| Cc1cccc2nc(-c3ccc(-c4ccc(CNCC5CCCO5)cc4)cc3)[nH]c12.O=C(O)C(F)(F)F (stereo not drawn) [TCMDC-133093] | -8.859 |
| COc1cccc(-c2cnc(N)c(-c3nc4ccc(F)cc4[nH]3)c2)c1 [TCMDC-138791] | -6.276 |
| CCNc1cc(C(=O)N[C@@H](Cc2ccccc2)[C@H](O)CNC2CCCCC2)cc(N2CCCCS2(=O)=O)c1 [TCMDC-134676] | 26.1 |
| CCc1ccc(C2=Nn3c(nnc3-c3cccs3)SC2)cc1 [TCMDC-124336] | 80.16 |
| CN(C)CCOc1cc(NC(=O)Nc2ccc(-c3ccncc3)c(Cl)c2)ccc1I [TCMDC-139135] | 19.45 |

| Compound | % Inhibition [%] |
| --- | --- |
| O=C(c1cccc(-c2cccc(-c3nc4ccccc4[nH]3)c2)c1)N1CCCCC1CN1CCC(O)C1 (stereo not drawn) [TCMDC-132311] | -3.438 |
| Cc1cc(N[C@@H](Cc2ccccc2)C(=O)Nc2ccccc2)nc(Nc2ccccc2)n1 [TCMDC-134736] | -2.834 |
| Cc1ccc(CN2CCCCC(NC(=O)c3cc4ccccc4s3)C2)cc1 (centres unmarked) [TCMDC-141748] | -37.31 |
| CSc1ccc(CN2CCC(CNC(=O)c3cc(-c4ccccc4F)cs3)C2)cc1.O=C(O)C(F)(F)F (centres unmarked) [TCMDC-134460] | 78.38 |
| CO/C(=C\C=C\c1cc2cc(Cl)c(Cl)cc2[nH]1)C(=O)N[C@H]1CN2CCC1CC2 [TCMDC-139095] | -57.18 |
| CN(C)CCCOc1cccc(CCNCc2cccc(Oc3ccc(Cl)cc3)c2)c1 [TCMDC-140091] | 58.44 |
| CC(C)c1ccc(CN2CCC(CNC(=O)c3cc(-c4cccc(Cl)c4)cs3)C2)cc1 (centres unmarked) [TCMDC-134438] | 95.05 |
| COc1ccc(C2N=C(N)N=C(N)N2OCc2ccccc2)cc1OC (centres unmarked) [TCMDC-131345] | 5.736 |
| COC(=O)C(NC(=O)NC1CCN(c2ccnc(Nc3ccc(F)cc3)n2)C1)c1ccccc1 (centres unmarked) [TCMDC-133595] | 4.499 |
| Oc1ccc(-c2cc(-c3ccc(O)cc3)nc(-c3ccccc3)n2)cc1 [TCMDC-123851] | -22.65 |
| COc1ccc2nccc(NN=Cc3cccnc3)c2c1 [TCMDC-142032] | -14.51 |
| O=S(=O)(Nc1ccc(CCN2CCCCC2CCN2CCCC2)cc1)c1cccc2cccnc12 (stereo not drawn) [TCMDC-134096] | 43.66 |
| COc1ccc(NC(=O)NC2CCN(c3ccnc4cc(Cl)ccc34)CC2)cc1 [TCMDC-133573] | -92.42 |
| Cc1cnc(CCNC(=O)c2cc(-c3ccc(Cl)cc3)cs2)[nH]1 [TCMDC-133804] | 0.312 |
| Cc1cc(C)c(C)c(S(=O)(=O)N2CCCCC(c3ccc(F)c(F)c3)=N2)c1C [TCMDC-135419] | -64.55 |
| CCOC(=O)N1CCN(C(=O)Nc2ccc(Cl)cc2)CC1 [TCMDC-125820] | -28.23 |
| O=C(Nc1ccc(-c2nc3ccccc3[nH]2)cc1)c1cccc([N+](=O)[O-])c1 [TCMDC-123637] | -11.52 |
| O=C(Cc1ccccn1)Nc1cccc(-c2cccc(-c3nc4ccc(C(F)(F)F)cc4[nH]3)c2)c1 [TCMDC-132177] | -14.6 |
| CCOc1cc(Cc2cnc(N)nc2N)cc(OCC)c1-n1cccc1 [TCMDC-137295] | 0.7486 |
| O=C(Nc1cccc(-c2csc(NC(=O)c3ccc4ccccc4c3)n2)c1)c1ccc2ccccc2c1 [TCMDC-124033] | -5.611 |
| CCCCCCCN1CC[C@@H](CCCc2ccnc3ccc(OCCCCNC(N)=NO)cc23)[C@@H](CC)C1 [TCMDC-139839] | 107.7 |
| COc1ccc(CNC2Cc3ccccc3C2)cc1-c1ccc(S(=O)(=O)NCc2cccnc2)s1 [TCMDC-132260] | 33.12 |
| COc1ccc2ncc(F)c(CCN3CC(O)C(CNCc4ccc(F)cc4)C3)c2n1 (centres unmarked) [TCMDC-136527] | 13.85 |
| COc1ccc2nc(C)cc(NN=Cc3cccc(Cl)c3)c2c1 [TCMDC-142077] | 106.6 |
| OC(CNCc1ccccc1OC(F)F)c1cccc(C(F)(F)F)c1 (stereo not drawn) [TCMDC-140395] | 21.35 |
